Composite z-score and z-score data for five compounds are collected here from PubChem BioAssay.

Activity calls are given as the source filed them. Unless noted, how the calls were made is not given here.

Assay [1] has as its system Wnt5a (protein binding on small-molecule microarray). In words: small molecules binding Wnt5a protein – biophysical, small-molecule microarray, 635/667 nm fluorescence, primary screen (AID 1142).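 Further: fluorescence read at 667 nm with signal to noise per printed feature.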 The settings on record: 635 nm fluorescence, higher = more signal.
The nature of assay [2]: ATP-based viability of Huh7 replicon cells – cell-based, CellTiter-Glo luminescence, basal, 48 h, cytotoxicity control for HCV replication inhibitor project, primary screen (AID 1143).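 Further: Huh7 hepatoma cells carrying a hepatitis C replication reporter with no stimulus; test concentration not given here.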 The settings on record: higher = more signal, called active from +8 up or from −8 down.
Assay [3] is described as follows: Pseudomonas biofilm growth suppression – PAO1 strain, BacTiter-Glo luminescence, LB-PBS, primary screen (AID 1144). The settings on record: P. aeruginosa PAO1 biofilm, 12 h, higher = more signal.
The nature of assay [4]: basal CRE-LacZ reporter activity in PC12 – cell-based, unstimulated, primary screen (AID 1145). The settings on record: no forskolin, luminescence, 4.5 h, higher = more signal, called active from +8 up or from −8 down.
Assay [5] in a line: forskolin-driven CRE-LacZ activity in PC12 – cell-based, CRE-LacZ reporter, forskolin-stimulated, primary screen (AID 1146).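 Further: PC12 cells with 6xCRE LacZ reporter stimulated by forskolin 10 µM; beta-galactosidase reporter signal reflecting CREB driven transcription.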 The settings on record: luminescence, 4.5 h, higher = more signal, called active from +8 up or from −8 down.
Assay [6] concerns the target Streptavidin (Streptomyces avidinii) (UniProt P22629). In words: compounds binding control protein streptavidin – biophysical, small-molecule microarray, 635/667 nm fluorescence, artefact control for SMM compound annotation, primary screen (AID 1147).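 Further: signal reflects streptavidin binding to arrayed compounds as a control protein.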 The settings on record: higher = more signal.
Assay [7] in a line: probe aInhba binding on compound microarray – biochemical, small-molecule microarray, 635/667 nm fluorescence, primary screen (AID 1148).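 Further: score merges 667nm spot fluorescence with signal-to-noise for antibody binding to printed compounds.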 The settings on record: higher = more signal.
For assay [8], the target named is Torsin-1A (Homo sapiens) (UniProt O14656). In words: TOR1A wild-type binding on microarray – cell lysate, small-molecule microarray, lysate, 635/667 nm, primary screen (AID 1149). The settings on record: COS7 hTOR1A-WT lysate, 635 nm fluorescence, higher = more signal.
Torsin-1A (Homo sapiens), sequence (O14656 whole entry, looked up): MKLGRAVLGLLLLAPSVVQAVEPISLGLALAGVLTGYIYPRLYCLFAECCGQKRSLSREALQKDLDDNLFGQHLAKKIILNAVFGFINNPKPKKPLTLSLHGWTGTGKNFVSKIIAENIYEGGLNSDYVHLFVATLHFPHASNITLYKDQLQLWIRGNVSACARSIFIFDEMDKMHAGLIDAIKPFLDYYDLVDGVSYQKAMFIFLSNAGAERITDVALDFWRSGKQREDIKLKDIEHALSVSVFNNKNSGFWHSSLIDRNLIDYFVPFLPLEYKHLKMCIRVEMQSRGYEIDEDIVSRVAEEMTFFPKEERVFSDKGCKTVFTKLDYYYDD
Assay [9] shares this target. In words: torsin A mutant lysate binding on microarrays – cell lysate, small-molecule microarray, COS7 lysate, 635/667 nm fluorescence, primary screen (AID 1150).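 Further: score pools 667 nm emission and signal to noise measuring lysate protein binding.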 The settings on record: COS7 hTOR1A mutant lysate, 635 nm fluorescence, higher = more signal.
The test system of assay [10] is Sonic hedgehog protein (Shh). In words: Sonic hedgehog microarray binding compounds – biochemical, small-molecule microarray, 635/667 nm fluorescence, primary screen (AID 1151).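 Further: Shh protein binding to compounds spotted on small-molecule microarray slides; score combines spot fluorescence intensity with signal-to-noise across triplicate slides.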 The settings on record: 635 nm fluorescence, higher = more signal.

Streptavidin (Streptomyces avidinii), sequence (P22629 whole entry, looked up): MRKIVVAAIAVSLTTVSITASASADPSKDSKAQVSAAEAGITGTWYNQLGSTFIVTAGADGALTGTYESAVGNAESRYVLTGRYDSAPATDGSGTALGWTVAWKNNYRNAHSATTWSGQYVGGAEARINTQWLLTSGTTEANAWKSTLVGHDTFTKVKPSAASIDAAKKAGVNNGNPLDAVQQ

For the compound `CC(C)C(=C=CC[C@H](O)c1ccccc1OCCO)C[C@H](O)c1ccccn1`, the composite z-score was 0.257 in [1]; -0.199 in assay [6]; -0.0205 in [7]; 0.635 with Torsin-1A (Homo sapiens) [8]; 1.59 in the assay with Torsin-1A (Homo sapiens) [9]; 1.63 in assay [10]. Further, the z-score is -0.667 (inactive) in [2], -0.0531 (inactive) in assay [3], 4.99 (inactive) in assay [4] and 0.0622 (inactive) in [5].

Regarding `Cc1ccc(S[C@]2(C(=O)O)CC(=O)N(C3Cc4ccccc4C3)[C@@H]2c2ccc(CO)cc2I)cc1`, the composite z-score was -0.227 in assay [1]; 0.103 in assay [6]; -0.0791 in assay [7]; -0.594 with Torsin-1A (Homo sapiens) [8]; -0.584 with Torsin-1A (Homo sapiens) [9]; -0.439 in assay [10]. The z-score is -1.02 (inactive) in assay [2], -0.138 (inactive) in [3], -0.062 (inactive) in [4] and -0.097 (inactive) in assay [5].

For `O=C(CCN1CCOCC1)c1cccc(O)c1`, the composite z-score in assay [1] is 0.361; in assay [6], 0.802; in assay [7] it was -0.0962; with Torsin-1A (Homo sapiens) [8] it was 2.59; with Torsin-1A (Homo sapiens) [9] it was 1.38; in assay [10], 1.82. For the same compound, the z-score in assay [2] is -2.97 (inactive); in assay [3], -0.779 (inactive); in [4], 0.182 (inactive); in [5], 5.37 (inactive).

On to `CCOC(=O)C[C@H]1[C@H](OC(=O)Cc2ccc3c(c2)OCO3)[C@@H](NC(=O)C2CCCCC2)c2cc(OCCCO)ccc2N1C(=O)Cc1ccc(OC)cc1`, for which the composite z-score worked out at 0.142 in assay [1]; 0.219 in assay [6]; 0.0301 in [7]; 0.146 with Torsin-1A (Homo sapiens) [8]; 0.511 with Torsin-1A (Homo sapiens) [9]; 0.541 in [10]. The z-score is -1.15 (inactive) in assay [2], -0.0589 (inactive) in assay [3], 6.93 (inactive) in assay [4] and -0.943 (inactive) in assay [5].

For `C=C[C@@H](COC(C)=O)N(Cc1ccccc1[N+](=O)[O-])S(=O)(=O)c1ccc(Br)cc1`, the composite z-score is 0.521 in [1]; 1.16 in assay [6]; -0.104 in assay [7]; 0.55 in the assay with Torsin-1A (Homo sapiens) [8]; 1.58 with Torsin-1A (Homo sapiens) [9]; 1.97 in assay [10]. Also, the z-score in assay [2] was -4.76 (inactive); in assay [3] it was -1.65 (inactive); in [4] it was -0.0108 (inactive); in assay [5] it was -1.41 (inactive).
